The first experiment concerns the target DNTTIP1. Put plainly: pooled miR-30 sensor sort-seq; sequence = guide strand. Particulars: shRNA.
Take TAGAACCACATGCTAGTCTGGG: the sensor-assay potency score (higher = more potent) is -0.495.
Still for that read-out and setting: as for TTGGTTTCCATACCATGCCGGC, the figure is -0.684.
Regarding TTGATGTAGATTCTTCCTCTGG, the sensor-assay potency score (higher = more potent) was -0.475.
As for TTTGGTTTCCATACCATGCCGG, the sensor-assay potency score (higher = more potent) was -0.318.
For the sequence TTTATCATTATGTTCCAAGGGT, the sensor-assay potency score (higher = more potent) stood at 0.164.
TGAGTCACTACAAACTCGCTCA gave a sensor-assay potency score (higher = more potent) of -0.249.
On the same count and under the same terms, the same measure for TTCCTCTAGCTTCAGATCCAGG: -1.66.
On the same count and under the same terms, as for TACTTGTTGAAGACAGTCTGGA, the figure is 0.302; as for TGAAACTTGTTGTCATCTGTGA, 0.435.
The same measure, in the same setting: the same measure for TATACTTTCTCATCTTCTCCAC: 0.0054.
Take TTTCAATTCCTCTAGCTTCAGA: the sensor-assay potency score (higher = more potent) was -0.665.

In another experiment the target is DOCK11. Described as above. Conditions: shRNA.
As to TTTCTTGAACTAAACTGTCGGT, the sensor-assay potency score (higher = more potent) was 0.142.
Still for that read-out and setting: as for TTGATCTTCTTTAATTAGCCGC, the figure is -0.638; as for TAAACTGTCGGTGTTGATCTGA, 0.463.
Same read-out and setting: as for TTGAACTAAACTGTCGGTGTTG, the figure is -0.114.
Same read-out and setting: as for TTTAGCTGTCCTGTGCACCTTC, the figure is 0.773.
In turn, TTCAATATTGCTATCATCGTAG displayed a sensor-assay potency score (higher = more potent) of 0.383.
Still for that read-out and setting: the same measure for TTCTTGAACTAAACTGTCGGTG: -0.436; for TGATCTTAGATAACTATCCAAG: -1.04; for TTGCTTTATGCAACCAGCCTTG: -0.849.
The same measure, in the same setting: the same measure for TTTTGTATGCATAACTTCCAGA: -0.169.
TTCACTATAATGGACATCCATC registered a sensor-assay potency score (higher = more potent) of -1.02.
Same read-out and setting: the same measure for TTCTCTTCCAACAAGTATGTGG: -0.568.

Source of the values: the OligoGym collection.
Further: reference of the scale not given here.
